Source: PubChem BioAssay (National Center for Advancing Translational Sciences (NCATS))
TGFb inhibitor: inhibitors of TGF-b signaling; HepG2 CAGA-GFP TGF-b/SMAD3 reporter, GFP fluorescence, 18 h; TGF-beta stimulated, 500 pg/mL final; Potency, µM (doses to about 46.1 µM), most hits filed as inhibitors; hit rate 1.2% among 410,000; AID 588855; also: nearly all actives have a fitted effect of over 65% in size
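TGF-beta reporter screen: HEPG2 CAGA-GFP, 1% FBS, 500 pg/mL TGF-beta final, 18 h; per-cell GFP summed per well; curves fitted and categorized by class.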
HepG2 viability: kills HepG2 cells in TGF-b inhibitor counter-screen | Potency, µM (highest dose often 46.1 µM), usual class: cytotoxic | hit rate 0.76% among 410,000 | AID 588856 | HepG2 CAGA-GFP viability, ATP luminescence, 18 h
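CellTiter-Glo luminescence gave cytotoxicity after 18 hours at 37 degrees C. The cells were HepG2 CAGA-GFP in 1% FBS DMEM, stimulated with 500 pg/mL TGF-beta after compound addition. %Activity was normalised to no-cell wells (complete cell-killing) and DMSO (no toxicity), and curves were fitted and classified.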
DT40 TDP1 CPT: growth inhibition of DT40 Tdp1-/-;hTDP1 cells with camptothecin (screen for TDP1 inhibitors); chicken DT40 Tdp1-/-;hTDP1 cells + 20 nM CPT, ATP luminescence, 48 h; Potency, µM (series often up to 46.2 µM), actives largely listed as inhibitors; hit rate 12% among 420,000; AID 686979; also: nearly all actives have a fitted effect of over 55% in size
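Chicken DT40 Tdp1-/- cells stably complemented with human TDP1 were seeded at 400 cells/well in medium containing 20 nM camptothecin, exposed to pin-transferred compounds, and grown at 37 °C for at least 48 hr. Viability was read as ATP luminescence.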
TDP1 block: inhibitors of human tyrosyl-DNA phosphodiesterase TDP1. Q9NUW8. recombinant TDP1, AlphaScreen DNA substrate cleavage. Potency, µM (highest dose often 130 µM), hits mostly inhibitors. hit rate 0.28% among 350,000. AID 485290; also: nearly all actives have a fitted effect of over 40% in size
Target sequence (Q9NUW8 whole entry, looked up): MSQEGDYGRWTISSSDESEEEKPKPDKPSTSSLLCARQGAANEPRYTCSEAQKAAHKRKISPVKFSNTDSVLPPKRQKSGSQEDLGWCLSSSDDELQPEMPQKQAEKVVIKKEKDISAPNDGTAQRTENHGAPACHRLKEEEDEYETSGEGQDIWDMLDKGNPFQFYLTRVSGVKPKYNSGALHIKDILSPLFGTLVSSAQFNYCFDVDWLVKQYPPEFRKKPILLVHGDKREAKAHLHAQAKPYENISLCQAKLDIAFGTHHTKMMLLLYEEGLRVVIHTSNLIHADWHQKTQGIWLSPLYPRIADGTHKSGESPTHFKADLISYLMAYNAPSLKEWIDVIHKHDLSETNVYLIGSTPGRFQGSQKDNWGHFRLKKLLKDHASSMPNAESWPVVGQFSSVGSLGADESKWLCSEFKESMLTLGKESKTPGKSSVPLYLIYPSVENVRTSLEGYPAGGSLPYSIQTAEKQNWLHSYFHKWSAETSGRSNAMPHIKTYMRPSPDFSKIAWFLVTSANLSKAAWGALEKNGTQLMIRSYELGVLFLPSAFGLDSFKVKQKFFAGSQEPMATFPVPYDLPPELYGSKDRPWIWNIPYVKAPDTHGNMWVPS
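Recombinant human Tdp1 (E. coli-expressed, 1 nM final) preincubated with compounds 15 min at room temperature, then 5'-biotin/3'-phosphotyrosine-FITC DNA substrate (15 nM final) added for 5 min. AlphaScreen beads (10 ug/ml final) added 10 min; cleavage lowers signal.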
TDP1 cell noCPT: qHTS for Inhibitors of human tyrosyl-DNA phosphodiesterase 1 (TDP1): qHTS in cells in absence of CPT; DT40 Tdp1-/- hTDP1 cells, no CPT, ATP luminescence, 48 h; Potency, µM (titrated, usually from 46.2 µM), actives largely listed as inhibitors; hit rate 15% among 420,000; also: nearly all actives have a fitted effect of over 55% in size
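No-CPT arm: Tdp1-/-;hTDP1 DT40 cells (400/well) plus compounds, incubated ≥48 hr at 37 °C. Readout CellTiter-Glo luminescence.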
IL1B secr inh: inflammasome signaling inhibition, IL-1 beta readout. THP-1 LPS/ATP IL-1B secretion, AlphaLISA, 16 h; stronger effect = lower value. activity change, % at 57.5 µM. hit rate 4.7% among 360,000. AID 743279; in the data active = activity change below about -50%; inconclusive = mostly about -30% to -49%
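THP-1 cells pretreated 1 hr with compounds (up to 57.5 uM final), then stimulated with LPS (250 ng/mL final) plus ATP (1.25 mM final); secreted IL-1B measured by AlphaLISA after 16 hr, decreased signal indicating inhibition.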
Hits are given with their value; 0 = inactive; ? = inconclusive; - = no result given; [ ] = remark or other dose. Compounds with a hit are over-represented: about 18% of the library has one in this group of screens. Unless noted, calls follow the shape of the dose curve; as a rule, active = well fitted curve in the direction sought with a large enough effect; inconclusive = small, poorly fitted or top-dose-only effect, or another doubt; inactive = no such curve, though single readings can be large; an effect the other way counts as inactive or inconclusive.

SMILES | TGFb inhibitor | HepG2 viability | DT40 TDP1 CPT | TDP1 block | TDP1 cell noCPT | IL1B secr inh
Cc1ccccc1-n1c([C@@H]2C[C@H]2c2ccccc2)n[nH]c1=S | 0 | 0 | 0 | 0 | 0 | 0
CCCc1ccc(C2C3=C(CC(C)(C)CC3=O)NC3=C2C(=O)c2ccccc23)cc1 (configuration not stated) | ? | 0 | 20.6µM | 0 | 16.4µM | ?
Cc1ccc(N(C)C(=O)c2cnn(-c3ccccc3)c2C)c(C)c1 | 0 | 0 | ? | - | ? | 0
CN(C(=O)CSc1nnc(-c2ccc(Cl)cc2)n1CC1CCCO1)C1CCS(=O)(=O)C1 (configuration not stated) | 0 | 0 | 0 | 0 | 0 | 0
CCNc1ccc(C(=O)OCC(=O)Nc2cc(C)on2)cc1[N+](=O)[O-] | 0 | 0 | 0 | - | 0 | 0
COc1ccc(NC(=O)CN(C)C(=O)c2ccc3[nH]c4c(c3c2)CC(C)CC4)cc1 (configuration not stated) | 0 | 0 | 0 | 0 | 23.1µM | ?
O=C(CSc1nncc(=O)[nH]1)NCc1ccccc1 | ? | 0 | 20.6µM | 0 | ? | 0
N#C/C(C(=O)N1CCOCC1)=c1/s/c(=C\c2ccccn2)c(=O)n1-c1ccccc1 | 0 | 0 | 0 | 0 | 0 | 0
CCOc1ccc(CCNC(=O)c2ccc3c(c2)N(Cc2ccc(C)cc2)CCS3)cc1 | 0 | 0 | 18.4µM | 0 | ? | -
COc1ccc(O[C@H]2C=C[C@@H](c3ccccc3)O[C@H]2COC(=O)NCc2cccc3ccccc23)cc1 | - | - | - | 0[21 µM] | - | -
O=C(CN1C(=O)NC(c2ccccc2)(c2ccccc2)C1=O)NCc1ccc(F)cc1 | 0 | 0 | ? | 0 | 0 | -55
O=C(Cc1ccccc1)NC(C(=O)O)C(O)c1ccc([N+](=O)[O-])cc1 (configuration not stated) | 0 | 0 | 0 | - | 0 | 0
Fc1ccccc1C1CC(c2ccco2)=Nc2ccccc2S1 (configuration not stated) | 17.8µM | 0 | ? | - | 13µM | 0
CC1(C)CCCN(Cc2c(O)ccc3c(=O)c(-c4nc5ccccc5s4)c(N)oc23)C1 | 0 | 0 | 18.4µM | 0 | 13µM | 0
Cc1ccc(NC(=O)CCS(=O)(=O)c2ccccc2)cc1S(=O)(=O)N1CCCCCC1 | 0 | 0 | ? | - | ? | 0
CC(=O)NC(C)(c1ccccc1)c1nc(-c2ccc(S(C)(=O)=O)cc2)cs1 (configuration not stated) | 0 | 0 | ? | - | 0 | 0
CCN(c1ccccc1)S(=O)(=O)c1ccc(Oc2ccc(-n3ccnc3)cc2)nc1 | ? | 0 | 5.2µM | 0 | 8.2µM | ?
Cc1cc(C)n2c(SCC(=O)Nc3ccc(F)cc3)nnc2n1 | 0 | 0 | 0 | 0 | 0 | ?
COc1ccccc1S(=O)Cc1ccc(C(=O)NC2CCCC2)o1 (configuration not stated) | 0 | 0 | 0 | 0 | 0 | 0
Cc1nc2ccc(Cl)cc2nc1C | 0 | 0 | 0 | - | 0 | 0
C[C@]12CC[C@@H]3c4ccc(O)cc4CC[C@H]3[C@@H]1C[C@@H](O)[C@@H]2O | 0 | 0 | ? | 0 | 0 | 0
COc1ccc2[nH]c(=O)c(CN(Cc3cccs3)S(=O)(=O)c3c(C)ccc4nsnc34)cc2c1 | 0 | 0 | 4.1µM | 0 | 18µM | ?
N#Cc1cc2[nH]c3ccccc3c2[n+](-c2ccc([N+](=O)[O-])cc2)c1N | 0 | 0 | 0 | 0 | ? | -97
C=C1C(=O)OC2C=C(CO)CCC=C(CO)CC(OC(=O)C(C)C)C12 (configuration not stated) | 16µM | 0 | 2.9µM | - | 2.9µM | -101
COc1ccc(/C=C/C(=O)c2ccc(C(=O)/C=C/c3ccc(OC)c(OC)c3)cc2)cc1OC | 0 | 0 | 7.3µM | - | 5.8µM | 0
SMILES | TGFb inhibitor | HepG2 viability | DT40 TDP1 CPT | TDP1 block | TDP1 cell noCPT | IL1B secr inh
CCN(CC)C(=O)c1ccc2c(=O)n(Cc3cccc(Br)c3)c(=S)[nH]c2c1 | 0 | 0 | 23µM | - | 15µM | 0
CC(=O)c1cccc(N2C(=NC(=O)C3CCCCC3)SC3CS(=O)(=O)CC32)c1 (configuration not stated) | 0 | 0 | 0 | 0 | 0 | 0
COC(=O)COc1cccc2c(=O)n(CC(=O)Nc3ccc4c(c3)OCCO4)ccc12 | 0 | 0 | 0 | - | 0 | -50
Cc1nc(N)sc1C(=O)N1N=N1 | 0 | 0 | 0 | 0 | 0 | -
Cc1cccc(OCCn2nnc3ccccc32)c1C | 0 | 0 | ? | - | ? | 0
CCOc1cc(CNCCCN2CCOCC2)cc(Br)c1OCC(=O)Nc1cccc(C(F)(F)F)c1 | ? | 18µM | 5.2µM | 0 | 4.1µM | 0
O=C1C(c2ccc(F)cc2)N(Cc2ccccc2Cl)C(=O)CN1C1CCCCC1 (configuration not stated) | 0 | 0 | 23µM | 0 | 21µM | -
O=C1N(c2ccccc2C(F)(F)F)OC1(Cc1ccccc1)c1ccccc1 (configuration not stated) | ? | 0 | 0 | 0 | ? | -80
CC(=O)NC(c1ccc(F)c(F)c1)c1nc(-c2ccc3c(c2)OCO3)cs1 (configuration not stated) | 0 | 0 | ? | - | ? | 0
O=C(O)CCC(=O)c1ccc(C2CCCCCC2)cc1 | 0 | 0 | 0 | - | 0 | 0
O=S(=O)(NCCCCCNS(=O)(=O)c1ccc(F)cc1)c1ccc(F)cc1 | 0 | 0 | 11µM | 0 | 13µM | 0
CCc1ccc(-n2c(=O)c3c4c(sc3n(CC(=O)c3ccc(Br)cc3)c2=O)CCC4)cc1 | 0 | 0 | 5.8µM | 0 | 3.66µM | -
N/C(Cc1cccc2ccccc12)=N\OC(=O)c1ccc2c(c1)OCO2 | 0 | 0 | 16µM | 0 | 21µM | 0
NC(CS)C(=O)O (configuration not stated) | 0 | 0 | 0 | ? | 0 | -
CCCCn1nnnc1C(c1ccccc1)N1CCN(CCN2CCOCC2)CC1 (configuration not stated) | - | - | 0 | - | 0 | 0
COc1ccc(CNS(=O)(=O)NCc2ccc(OC)c(OC)c2)cc1 | 0 | 0 | ? | 0 | ? | 0
CC(C)c1ccc(NC(=O)C2CCCN(S(=O)(=O)c3cccc4cccnc34)C2)cc1 (configuration not stated) | 0 | 0 | 16µM | 0 | 16µM | -
CC1CC(=O)Nc2ccccc2S1(=O)=O (configuration not stated) | 0 | 0 | 0 | 0 | ? | 0
O=C(Cc1cccc(NC(=O)C2CCCN(C(=O)C3CCCCC3)C2)c1)Nc1ccc(C(=O)N2CCCCC2)cc1 (configuration not stated) | 0 | 0 | 0 | - | 0 | 0
O=C(Nc1ccncc1)C1CCCN(S(=O)(=O)c2cccc3cccnc23)C1 (configuration not stated) | 0 | 0 | 1.8µM | 0 | 1.6µM | 0
O=C(C1CC1)N1CCC(Oc2cccc(C(=O)N3CCCCC3CCO)c2)CC1 (configuration not stated) | 0 | 0 | 0 | 0 | 0 | 0
CCOc1ccccc1CNC(=O)CCn1ccc2cc(S(=O)(=O)N3CCC(C)CC3)ccc21 | 0 | 0 | 9.2µM | 0 | 12µM | -
